# Data published in PubChem BioAssay (EPA / NIEHS).
# Records with an inconclusive call do not appear. The source made the active and inactive calls. Rule for the calls: active = hit-call score of the fitted dose curve at least 0.9, where 1 is the maximum; inconclusive = response in the unintended direction; inactive = score below 0.9.
# Tests used:
# [1] = target: Cellular tumor antigen p53 (Homo sapiens) (UniProt P04637); assay: TOX21_p53_BLA_p2_ratio: Tox21 HCT-116 p53 Agonism Beta-lactamase Assay, Ratio, Phase 2 (AID 2283592)
# Procedure, shortened: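 HCT116 cells carrying a p53-responsive beta-lactamase reporter were plated, incubated 5 h at 37C, then dosed with compounds in DMSO (217-fold dilution) for 16 h. CCF4-AM substrate was added for 2 h at room temperature; the 460/530 nm emission ratio gave gain-of-signal activity relative to DMSO.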
# [2] = target: Cellular tumor antigen p53 (Homo sapiens) (UniProt P04637); assay: TOX21_p53_BLA_p3_ratio: Tox21 HCT-116 p53 Agonism Beta-lactamase Assay, Ratio, Phase 3 (AID 2283596)
# Procedure, shortened: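 HCT116 p53-bla cells (4000/well) given compound in DMSO (217-fold dilution) after 5 h, incubated 16 h at 37C. CCF4-AM substrate 2 h at room temperature; 460/530 nm emission ratio, gain fitted against DMSO.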
# [3] = target: Cellular tumor antigen p53 (Homo sapiens) (UniProt P04637); assay: TOX21_p53_BLA_p5_ratio: Tox21 HCT-116 p53 Agonism Beta-lactamase Assay, Ratio, Phase 5 (AID 2283599)
# Procedure, shortened: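 HCT-116 cells carrying a p53-inducible beta-lactamase reporter were seeded at 4000 cells/well and dosed after 5 h with compound in DMSO (217-fold dilution). After 16 h at 37C, CCF4-AM substrate was added for 2 h, and the 460/530 nm emission ratio was scored as gain-of-signal versus DMSO.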
# [4] = TOX21_p53_BLA_p5_viability: Viability Assessment in the Tox21 HCT-116 p53 Agonism Beta-lactamase Assay, Phase 5 (AID 2283600)
# Procedure, shortened: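 Cells were plated at 4000/well, rested 5 h at 37C, then given compounds in DMSO (217-fold dilution) for 16 h at 37C, 5% CO2. Following the CCF4-AM beta-lactamase read, CellTiter-Glo was added and luminescence was read after 30 min at room temperature.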
# [5] = target: Cellular tumor antigen p53 (Homo sapiens) (UniProt P04637); assay: TOX21_p53_BLA_p4_ratio: Tox21 HCT-116 p53 Agonism Beta-lactamase Assay, Ratio, Phase 4 (AID 2283601)
# Procedure, shortened: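 HCT116 cells carrying an inducible beta-lactamase reporter were plated at 4000 cells/well, rested 5 h, then exposed to compounds in DMSO (217-fold dilution) for 16 h at 37C. CCF4-AM substrate was loaded 2 h at room temperature; 460/530 nm emission ratio scored gain-of-signal versus DMSO.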
# Sequence of Cellular tumor antigen p53 (Homo sapiens) (P04637 whole entry, looked up): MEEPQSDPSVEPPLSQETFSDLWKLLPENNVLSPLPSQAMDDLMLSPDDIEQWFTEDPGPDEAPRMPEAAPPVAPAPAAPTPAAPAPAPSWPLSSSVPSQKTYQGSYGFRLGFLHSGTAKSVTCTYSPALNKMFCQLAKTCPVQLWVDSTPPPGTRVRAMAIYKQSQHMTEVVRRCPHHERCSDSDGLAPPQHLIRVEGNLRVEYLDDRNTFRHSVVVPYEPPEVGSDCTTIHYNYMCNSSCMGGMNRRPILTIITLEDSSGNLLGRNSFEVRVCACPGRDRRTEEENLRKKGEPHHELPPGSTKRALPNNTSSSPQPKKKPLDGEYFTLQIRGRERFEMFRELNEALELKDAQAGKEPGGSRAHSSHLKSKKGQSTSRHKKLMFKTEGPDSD
smiles,measurement,setting,value
CCOc1cc(NC(C)=O)ccc1C(=O)OC,outcome,[1],inactive
same,outcome,[2],inactive
same,outcome,[3],inactive
same,outcome,[4],inactive
same,outcome,[5],inactive
C[C@@](Cc1ccc(O)c(O)c1)(NN)C(=O)O,outcome,[1],inactive
same,outcome,[2],inactive
same,outcome,[3],inactive
same,outcome,[4],inactive
same,outcome,[5],inactive
NC(=O)OC[C@@H]1[C@H](NC(=O)/C(=N\OCC(=O)O)c2csc(N)n2)C(=O)N1S(=O)(=O)O,outcome,[1],inactive
same,outcome,[2],inactive
same,outcome,[3],inactive
same,outcome,[5],inactive
COc1cc(Nc2c(C#N)cnc3cc(OCCCN4CCN(C)CC4)c(OC)cc23)c(Cl)cc1Cl,outcome,[1],inactive
same,AC50,[2],17.8 µM (active)
same,AC50,[3],10.9 µM (active)
same,AC50,[5],7.74 µM (active)
O=C(CCNNC(=O)c1ccncc1)NCc1ccccc1,outcome,[1],inactive
same,outcome,[2],inactive
same,outcome,[3],inactive
same,outcome,[4],inactive
same,outcome,[5],inactive
COc1ccc(-c2nc3ccc(C4=NNC(=O)CC4C)cc3[nH]2)cc1 (stereo unspecified),AC50,[1],17.1 µM (active)
same,AC50,[2],21.5 µM (active)
same,AC50,[3],16.3 µM (active)
same,outcome,[4],inactive
same,AC50,[5],15 µM (active)
CC[C@]1(O)C[C@H]2CN(CCc3c([nH]c4ccccc34)[C@@](C(=O)OC)(c3cc4c(cc3OC)N(C=O)[C@H]3[C@@](O)(C(=O)OC)[C@H](OC(C)=O)[C@]5(CC)C=CCN6CC[C@]43[C@@H]65)C2)C1,AC50,[1],0.0112 µM (active)
same,AC50,[2],0.00209 µM (active)
same,AC50,[3],0.00486 µM (active)
same,outcome,[4],inactive
same,AC50,[5],0.0184 µM (active)
CCOCC(O)COc1ccc(NC(=O)CC[S+](C)C)cc1 (stereo unspecified),outcome,[1],inactive
same,outcome,[2],inactive
same,outcome,[3],inactive
same,outcome,[5],inactive
O=C(c1ccc(O)cc1)c1ccc(O)cc1,outcome,[1],inactive
same,outcome,[2],inactive
same,outcome,[3],inactive
same,AC50,[5],75.5 µM (active)
CC(CN1c2ccccc2Sc2cccnc21)N(C)C (stereo unspecified),outcome,[1],inactive
same,outcome,[2],inactive
same,outcome,[3],inactive
same,outcome,[5],inactive
CCC=O,outcome,[1],inactive
same,outcome,[2],inactive
same,outcome,[3],inactive
same,outcome,[5],inactive
CCCCc1ccc2nc(NC(=O)OC)[nH]c2c1,outcome,[1],inactive
same,AC50,[2],0.0408 µM (active)
same,outcome,[3],inactive
same,outcome,[5],inactive
NC(=O)Cc1cccc2ccccc12,outcome,[1],inactive
same,outcome,[2],inactive
same,outcome,[3],inactive
same,outcome,[4],inactive
same,outcome,[5],inactive
CN(C)CCN(Cc1ccc(Cl)cc1)c1ccccn1,outcome,[1],inactive
same,outcome,[2],inactive
same,outcome,[3],inactive
same,outcome,[5],inactive
C=CC(=O)OCCOCC(CC)(COCCOC(=O)C=C)COCCOC(=O)C=C,outcome,[1],inactive
same,outcome,[2],inactive
same,outcome,[3],inactive
same,outcome,[4],inactive
same,outcome,[5],inactive
NC(=O)CC[C@@H](N)C(=O)O,outcome,[1],inactive
same,outcome,[2],inactive
same,outcome,[3],inactive
same,outcome,[4],inactive
same,outcome,[5],inactive
O=C1c2ccccc2C(=O)C1c1ccccc1,outcome,[1],inactive
same,outcome,[2],inactive
same,outcome,[3],inactive
same,outcome,[5],inactive
FC1(F)C(F)(F)C(F)(F)C2(F)C(F)(F)C(F)(F)C(F)(F)C(F)(F)C2(F)C1(F)F (stereo unspecified),outcome,[1],inactive
same,outcome,[2],inactive
same,outcome,[3],inactive
same,outcome,[5],inactive
NC[C@H]1O[C@H](O[C@H]2[C@H](O[C@@H]3O[C@H](CO)[C@@H](O)[C@H]3O)C(O)[C@H](N)C[C@@H]2N)[C@H](N)[C@@H](O)[C@@H]1O (stereo partly specified),outcome,[1],inactive
same,outcome,[2],inactive
same,outcome,[3],inactive
same,outcome,[5],inactive
NC1[C@H]2CN(c3nc4c(cc3F)c(=O)c(C(=O)O)cn4-c3ccc(F)cc3F)C[C@@H]12 (stereo partly specified),AC50,[1],30.4 µM (active)
same,AC50,[2],27.3 µM (active)
same,outcome,[3],inactive
same,outcome,[5],inactive
Cc1cc(O)ccc1O,outcome,[1],inactive
same,outcome,[2],inactive
same,outcome,[3],inactive
same,outcome,[4],inactive
same,outcome,[5],inactive
CN1CCN(C(c2ccccc2)c2ccccc2)CC1,outcome,[1],inactive
same,outcome,[2],inactive
same,outcome,[3],inactive
same,outcome,[5],inactive
CC(=O)OCC(=O)[C@@]1(O)CC[C@H]2[C@@H]3CCC4=CC(=O)CC[C@]4(C)C3=CC[C@@]21C,outcome,[1],inactive
same,outcome,[2],inactive
same,outcome,[3],inactive
same,outcome,[4],inactive
same,outcome,[5],inactive
CCOC(=O)c1ccc(I)cc1,outcome,[1],inactive
same,outcome,[2],inactive
same,outcome,[3],inactive
same,outcome,[5],inactive
O=C(O)COc1ccccc1/C=N/NC(=O)c1ccncc1,outcome,[1],inactive
same,outcome,[2],inactive
same,outcome,[3],inactive
same,outcome,[4],inactive
same,outcome,[5],inactive
CN1CCN(c2c(F)cc3c(=O)c(C(=O)O)cn4c3c2SCC4)CC1,outcome,[1],inactive
same,outcome,[2],inactive
same,outcome,[3],inactive
same,outcome,[5],inactive
CC[C@]12CCCN3CCc4c(n(c5ccccc45)C(=O)C1)[C@@H]32,AC50,[1],3.57 µM (active)
same,AC50,[2],4.33 µM (active)
same,AC50,[3],5.58 µM (active)
same,AC50,[5],3.51 µM (active)
COC(=O)C(C)(C)C,outcome,[1],inactive
same,outcome,[2],inactive
same,outcome,[3],inactive
same,outcome,[4],inactive
same,outcome,[5],inactive
CCCOc1ccc2nc(NC(=O)OC)[nH]c2c1,outcome,[1],inactive
same,AC50,[2],0.24 µM (active)
same,outcome,[3],inactive
same,outcome,[5],inactive
NC(=O)c1ccc[n+]([C@@H]2O[C@H](COP(=O)([O-])OP(=O)(O)OC[C@H]3O[C@@H](n4cnc5c(N)ncnc54)[C@H](O)[C@@H]3O)[C@@H](O)[C@H]2O)c1,outcome,[1],inactive
same,outcome,[2],inactive
same,outcome,[3],inactive
same,outcome,[5],inactive
COc1cc(C(=S)N2CCOCC2)ccc1O,outcome,[1],inactive
same,outcome,[2],inactive
same,outcome,[3],inactive
same,outcome,[4],inactive
same,outcome,[5],inactive
COc1cc(C(=O)NCCCCCC(=O)O)cc(OC)c1OC,outcome,[1],inactive
same,outcome,[2],inactive
same,outcome,[3],inactive
same,outcome,[5],inactive
CNCC(=O)N[C@@H](CCCN=C(N)N)C(=O)N[C@H](C(=O)N[C@@H](Cc1ccc(O)cc1)C(=O)N[C@H](C(=O)N[C@@H](Cc1cnc[nH]1)C(=O)N1CCC[C@H]1C(=O)N[C@@H](C)C(=O)O)C(C)C)C(C)C,outcome,[1],inactive
same,outcome,[2],inactive
same,outcome,[3],inactive
same,outcome,[5],inactive
CCCC(C)C,outcome,[1],inactive
same,outcome,[2],inactive
same,outcome,[3],inactive
same,outcome,[5],inactive
CN1C[C@H]2c3ccccc3Oc3ccc(Cl)cc3[C@@H]2C1,outcome,[1],inactive
same,AC50,[2],43.8 µM (active)
same,outcome,[3],inactive
same,outcome,[5],inactive
O=c1[nH]cnc2c1ncn2[C@@H]1O[C@H](CO)[C@@H](O)[C@H]1O,outcome,[1],inactive
same,outcome,[2],inactive
same,outcome,[3],inactive
same,outcome,[5],inactive
COc1cc2nc(N3CCN(C(=O)c4ccco4)CC3)nc(N)c2cc1OC,outcome,[1],inactive
same,outcome,[2],inactive
same,outcome,[3],inactive
same,outcome,[5],inactive
